{"source": "PubChem BioAssay", "note": "Results with a measured potency or affinity are listed apart. A number with no mark means an inactive call. The source made the active and inactive calls.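 Rule for the calls: active = signal drop whose fitted half-maximal concentration is at most twice the top valid dose, in every test run; inconclusive = mixed calls across runs, poor fit, or flat 30 to 70% inhibition; inactive = wrong direction, flat within 30%, or potency beyond limit.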", "data": [{"test": "RMG-1 ovarian cancer cell viability loss – cherry-pick, dose response (AID 687029);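 note: cells exposed to compound for 96 hours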", "details": "RMG-1 viability, CellTiterGlo ATP luminescence, 96 h; series mostly up to 35 µM; activity change, negative = inhibition: at the top concentration", "units": {"activity change, negative = inhibition": "%"}, "values": [{"compound": "COc1ccc(S(=O)(=O)Nc2ccc3c(c2)CC(=O)N([C@@H](C)CO)C[C@@H](C)[C@H](CN(C)Cc2ccc(-c4ccccc4)cc2)O3)cc1", "activity change, negative = inhibition": 11.2}, {"compound": "C[C@H](O)C#Cc1cnc2c(c1)C(=O)N([C@H](C)CO)C[C@H](C)[C@H](CN(C)Cc1ccc(-c3ccccc3)cc1)O2", "activity change, negative = inhibition": 16.2}, {"compound": "O=C(c1ccc(F)cc1)N1C[C@@H]2N[C@H](C1)C2c1ccc(-c2ccc(F)cc2)cc1", "note": "(some centres undefined)", "activity change, negative = inhibition": -5.59}, {"compound": "C[C@H](O)C#Cc1ccc2c(c1)O[C@H](CN(C)Cc1ccc(-c3ccccc3)cc1)[C@@H](C)CN([C@H](C)CO)S2(=O)=O", "activity change, negative = inhibition": 1.55}, {"compound": "C[C@@H]1CN([C@H](C)CO)C(=O)Cc2cc(NS(=O)(=O)c3ccccc3)ccc2O[C@@H]1CN(C)S(=O)(=O)c1ccc(Cl)cc1", "activity change, negative = inhibition": 14.2}, {"compound": "C[C@@H]1CCCCO[C@H](CN(C)C)[C@H](C)CN([C@H](C)CO)C(=O)c2cc(NC(=O)Nc3cccc4ccccc34)ccc2O1", "activity change, negative = inhibition": 2.04}, {"compound": "C[C@@H]1CN([C@H](C)CO)C(=O)c2c(c3ccccc3n2C)-c2ccccc2CO[C@@H]1CN(C)C", "activity change, negative = inhibition": 14.1}, {"compound": "COc1ccccc1S(=O)(=O)N(C)C[C@@H]1Oc2cc(C#CCC3CCCC3)ccc2S(=O)(=O)N([C@@H](C)CO)C[C@@H]1C", "activity change, negative = inhibition": 20.1}, {"compound": "CCCN(C)C[C@H]1OCCCC[C@@H](C)Oc2ccc(NC(=O)c3ccccc3)cc2C(=O)N([C@H](C)CO)C[C@H]1C", "activity change, negative = inhibition": 13}, {"compound": "C[C@@H]1CN([C@@H](C)CO)C(=O)Cc2cc(NC(=O)Nc3ccc(F)cc3)ccc2O[C@H]1CN(C)CC1CCCCC1", "activity change, negative = inhibition": 22.2}, {"compound": "O=C(Nc1cccc(F)c1)N[C@@H]1CC[C@@H](CCNS(=O)(=O)c2cccc(Cl)c2)O[C@@H]1CO", "activity change, negative = inhibition": 30}, {"compound": "C[C@@H]1CN([C@@H](C)CO)C(=O)Cc2cc(N(C)C)ccc2O[C@H]1CN(C)Cc1ccc(Oc2ccccc2)cc1", "activity change, negative = inhibition": 20.3}, {"compound": "Cc1ccc(S(=O)(=O)Nc2ccc3c(c2)C(=O)N([C@@H](C)CO)C[C@@H](C)[C@@H](CN(C)Cc2ccc(C(F)(F)F)cc2)OCCCC[C@@H](C)O3)cc1", "activity change, negative = inhibition": -3.91}, {"compound": "Cc1cccc(-c2ccc([C@H]3[C@H](CO)N4CCCCN(S(=O)(=O)c5ccccc5C)C[C@@H]34)cc2)c1", "activity change, negative = inhibition": 24.9}, {"compound": "C[C@H]1CCCCO[C@@H](CN(C)C(=O)Nc2ccc(C(F)(F)F)cc2)[C@@H](C)CN([C@@H](C)CO)C(=O)c2cc(NS(=O)(=O)c3cn(C)cn3)ccc2O1", "activity change, negative = inhibition": 11.1}, {"compound": "C[C@@H]1CN([C@H](C)CO)C(=O)c2cc(NC(=O)Nc3ccccc3)ccc2O[C@@H](C)CCCCO[C@H]1CN(C)Cc1ccc(Cl)c(Cl)c1", "activity change, negative = inhibition": 6.55}, {"compound": "C[C@H]1CCCCO[C@@H](CN(C)C)[C@@H](C)CN([C@@H](C)CO)C(=O)c2cc(NC(=O)Nc3ccc(C(F)(F)F)cc3)ccc2O1", "activity change, negative = inhibition": 13.4}, {"compound": "C[C@H](CO)N1C[C@H](C)[C@@H](CN(C)Cc2ccc(-c3ccccc3)cc2)Oc2ccc(NC(=O)Cc3ccccc3)cc2CC1=O", "activity change, negative = inhibition": 9.35}, {"compound": "C[C@H](CO)N1C[C@H](C)[C@H](CN(C)C(=O)NC2CCCCC2)Oc2cc(C#Cc3ccc(F)cc3)ccc2S1(=O)=O", "activity change, negative = inhibition": 13.2}, {"compound": "O=C(Nc1ccc(C(F)(F)F)cc1)N1C[C@@H]2N[C@H](C1)C2c1ccc(-c2ccccc2)cc1", "note": "(some centres undefined)", "outcome": "inactive"}, {"compound": "C[C@@H]1CCCCO[C@H](CN(C)Cc2ccc(C(F)(F)F)cc2)[C@H](C)CN([C@@H](C)CO)C(=O)c2cc(NC(=O)Nc3ccc(F)cc3)ccc2O1", "activity change, negative = inhibition": 8.59}, {"compound": "Cc1ccc(S(=O)(=O)Nc2ccc3c(c2)C(=O)N([C@@H](C)CO)C[C@@H](C)[C@@H](CN(C)Cc2ccc(C(F)(F)F)cc2)OCCCC[C@H](C)O3)cc1", "activity change, negative = inhibition": -2.35}, {"compound": "C[C@H](CO)N1C[C@H](C)[C@H](CN(C)C(=O)NC2CCCCC2)OCCCC[C@H](C)Oc2ccc(NC(=O)Nc3ccc(C(F)(F)F)cc3)cc2C1=O", "activity change, negative = inhibition": 24.4}, {"compound": "C[C@@H]1CN([C@@H](C)CO)S(=O)(=O)c2ccc(C#Cc3ccc(F)cc3)cc2O[C@H]1CN(C)C(=O)NC1CCCCC1", "activity change, negative = inhibition": 15.9}, {"compound": "C[C@@H]1CN([C@@H](C)CO)C(=O)Cc2cc(NC(=O)c3ccncc3)ccc2O[C@@H]1CN(C)Cc1ccc(-c2ccccc2)cc1", "activity change, negative = inhibition": 20.4}, {"compound": "Cc1ccc(S(=O)(=O)Nc2ccc3c(c2)C(=O)N([C@@H](C)CO)C[C@@H](C)[C@@H](CN(C)Cc2ccc(Cl)c(Cl)c2)OCCCC[C@@H](C)O3)cc1", "activity change, negative = inhibition": 16.1}, {"compound": "O=C(C[C@H]1CC[C@@H]2[C@H](COC[C@@H](O)CN2Cc2ccc(F)cc2)O1)NCc1ccccc1Cl", "activity change, negative = inhibition": 23.7}, {"compound": "CCCC#Cc1ccc([C@@H]2[C@H]3CN(S(=O)(=O)c4ccccc4F)CCCCN3[C@H]2CO)cc1", "activity change, negative = inhibition": 18.2}, {"compound": "Cc1ccc(S(=O)(=O)N[C@@H]2C=C[C@@H](CC(=O)N3CCC(Cc4ccccc4)CC3)O[C@@H]2CO)cc1", "activity change, negative = inhibition": 34.4}, {"compound": "COc1cccc(S(=O)(=O)N(C)C[C@H]2OCc3ccccc3-c3c(n(C)c4ccccc34)C(=O)N([C@@H](C)CO)C[C@H]2C)c1", "activity change, negative = inhibition": 3.82}, {"compound": "C[C@@H]1CN([C@@H](C)CO)C(=O)c2ccccc2-c2ccccc2CO[C@@H]1CN(C)Cc1ccc2c(c1)OCCN2C", "activity change, negative = inhibition": 9.06}, {"compound": "C[C@@H]1CCCCO[C@H](CN(C)Cc2ccccc2)[C@H](C)CN([C@H](C)CO)C(=O)c2cc(NC(=O)Nc3ccc(C(F)(F)F)cc3)ccc2O1", "activity change, negative = inhibition": 28.1}, {"compound": "O=C(C[C@H]1CC[C@H]2[C@@H](COC[C@@H](O)CN2Cc2ccc(F)cc2)O1)NCc1ccccc1Cl", "activity change, negative = inhibition": 7.21}, {"compound": "C[C@@H]1CN([C@@H](C)CO)C(=O)Cc2cc(NC(=O)C3CC3)ccc2O[C@H]1CN(C)Cc1ccc(-c2ccccc2)cc1", "activity change, negative = inhibition": 8.5}, {"compound": "COc1ccc(S(=O)(=O)N2CCCCN3[C@H](C2)[C@@H](c2ccc(C#CC(C)C)cc2)[C@@H]3CO)cc1", "activity change, negative = inhibition": 29.5}, {"compound": "C[C@@H]1CCCCO[C@@H](CN(C)C(=O)Nc2ccccc2)[C@H](C)CN([C@H](C)CO)C(=O)c2cc(NC(=O)Nc3ccc(C(F)(F)F)cc3)ccc2O1", "activity change, negative = inhibition": 21.6}, {"compound": "C[C@@H]1CCCCO[C@H](CN(C)Cc2ccc(C(F)(F)F)cc2)[C@@H](C)CN([C@@H](C)CO)C(=O)c2cc(NS(=O)(=O)c3cccs3)ccc2O1", "activity change, negative = inhibition": 10.8}, {"compound": "COc1ccc(S(=O)(=O)Nc2ccc3c(c2)C(=O)N([C@@H](C)CO)C[C@H](C)[C@H](CN(C)Cc2ccc(C(F)(F)F)cc2)OCCCC[C@@H](C)O3)cc1", "activity change, negative = inhibition": 2.16}, {"compound": "C[C@@H]1CN([C@@H](C)CO)C(=O)Cc2cc(NS(=O)(=O)c3ccc(F)cc3)ccc2O[C@H]1CN(C)Cc1ccc(Oc2ccccc2)cc1", "activity change, negative = inhibition": 19.7}]}]}
